This is part of a sample that, as a whole, favours compounds with a hit. Of some 83,000 tested, about 20% had one in any assay.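 In brief: 96-well plates, 48 h treatment, single concentration, percent growth endpoint.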 Unmarked numbers belong to inactive results. The source made the active and inactive calls.
These compounds were tested on HL-60(TB) leukemia (assay: NCI-60 one-dose screen, 48 h (100 = growth as untreated, 0 = no growth, -100 = all killed)). Settings: 10 µM unless noted.
Procedure: Growth inhibition of the HL-60(TB) human tumor cell line is measured as a screen for anti-cancer activity. Cells are grown in 96 well plates and exposed to the test compound for 48 hours. Compounds are tested at a single concentration, which is 10^-5 M for most compounds. The reported endpoint is percent growth (GI% or GIPRCNT), where numbers from 0 - 100% represent growth inhibition, and numbers from -100% - 0 represent cell death. For example, a value of 40 represents 60% growth inhibition. A value of 0 means no net growth occurred over the course of the experiment. A value of -40 indicates 40% of cells at the beginning of the experiment died by the end of the experiment. A value of -100 means all cells are dead at the end of the experiment.
NCI-60 Human Tumor Cell Lines Screen was performed using the standard one-dose NCI protocol, which is described in more detail at https://dtp.cancer.gov/discovery_development/nci-60/default.htm.
Compounds with GIPRCNT values below 10 were considered active. Activity score was based on GIPRCNT using the following formula: […]
Score is 0 for GIPRCNT values of 100 or above, 50 for GIPRCNT values of 0, and 100 for GIPRCNT values of -100.
`Oc1ccc(CCC2CCCC(CCc3ccc(OCCF)cc3)N2)cc1` (stereo not given) was tested, and the growth was 82%.
For `Nc1nc(-c2cccnc2)nc2c1sc(=S)n2-c1ccccc1`, the growth was 99.3%.
With `CC(=O)O[C@@H]1C[C@]2(C(C)C)O[C@@]1(C)[C@@H]1CCC(C)=C1[C@@H]2OC(=O)/C=C/c1ccccc1` the growth was 78.8%.
In the case of `CC1(C)CC[C@]23CC[C@]4(C)[C@H](CC[C@@H]5[C@@]6(C)C/C(=C/O)C(=O)C(C)(C)[C@@H]6CC[C@]54C)[C@H]2[C@H]1OC3`, the growth is reported as 102%.
Work on `CC1(C)CC[C@]2(CO)CC[C@]3(C)[C@](O)([C@H](O)C[C@@H]4[C@@]5(C)CCCNC(C)(C)[C@@H]5CC[C@]43C)[C@@H]2C1` yielded a growth of 71%.
With `O=C(/C=C/c1ccc(F)cc1)c1ccc(NC(=O)N2CCN(c3cc4c(cc3F)c(=O)c(C(=O)O)cn4C3CC3)CC2)cc1` the growth was 98.1%.
Work on `CCC(C)/C=C(C)/C=C/C(=O)c1c(O)c(-c2ccc(O)cc2)c[nH]c1=O` (stereo not given) yielded a growth of 36%.
`O=[N+]([O-])c1ccc(N/N=C/C2CCCCCC2)c([N+](=O)[O-])c1` showed a growth of 97.1%.
In the case of `Nc1nc(-c2cc3c(cc2Cl)NC(=O)/C3=C/c2ccccc2)cs1`, the growth is reported as 47%.
In the case of `COc1cc(OC)c(C(=O)/C=C/c2cccc(OC(C)=O)c2)cc1CC=C(C)C`, the growth is reported as 8.14% (active).
`COc1ccc(-c2nc(SCC(=O)Nc3ccc(C(C)=O)cc3)[nH]c(=O)c2C#N)cc1` showed a growth of 88.2%.
In the case of `CC[C@]12C=CCN3CC[C@@]4(c5cc(NC(=O)CCC(=O)O[C@H]6CC[C@H]7[C@@H]8CC[C@H]9CC(=O)CC[C@]9(C)[C@H]8CC[C@]67C)c(OC)cc5N(C)[C@H]4[C@@](O)(C(=O)OC)[C@@H]1OC(C)=O)[C@@H]32`, the growth is reported as 38.6%.
For `COc1ccc(-c2nc(/C=C3/C(=O)Nc4ccc(F)cc43)c3ccccn23)cc1`, the growth was 61.6%.
`Cc1ccc2nc(Cl)c(Cn3nnnc3SCc3ccccc3)cc2c1` showed a growth of 97.4%.
For `O=C(Nc1cccc(Cl)c1)Nc1cc2ncncc2cc1OCc1cccc(F)c1`, the growth was 7.49% (active).
In the case of `CCN(CC)CC#CCOC(=O)[C@]1(C)CCC[C@@]2(C)[C@H]1CC(C=O)=C1C=C(C(C)C)CC[C@@H]12`, the growth is reported as 51.6%.
`Fc1ccc2c(-c3cncn3CCc3ccccc3)c[nH]c2c1` showed a growth of 85.8%.
Compound `CCC(=O)c1ccc(Cl)s1` has a growth of 70.4%.
For `CCN(CC)CCNc1nc2ccccc2c2c(=O)c3cc(Cl)ccc3sc12`, the growth was 78.1%.
In the case of `CCOC(=O)/C=C\C(=O)NC(N)=O`, the growth is reported as 74.9%.
Work on `C/C(=N\NC(=O)c1ccncc1)c1ccc(N)cc1` yielded a growth of 90.2%.
Compound `Cc1ccc(NC(=O)c2nc(S(C)(=O)=O)oc2-c2ccc(F)cc2)cc1Nc1ccc2ncn(C)c(=O)c2c1` has a growth of 46.5%.
`Cc1ccc(/C=C2\Oc3ccc(O)c(O)c3C2=O)cc1` was tested, and the growth was 14.7%.
With `O=C1C(Cl)=C(Nc2cccc3cc4ccccc4nc23)C(=O)c2ccccc21` the growth was 47.8%.
Work on `CC(O)C(N)=O` (stereo not given) yielded a growth of 117%.
With `CCN(CC)CCCC(Nc1c2ccc(Cl)cc2nc2ccc(OC)cc12)c1ccc(F)cc1` (stereo not given) the growth was -37.5% (active).
`CCCCCCCCCc1ccc(OC(C)=O)cc1` was tested, and the growth was 108%.
`Nc1c(C(=O)c2ccccc2)nnc2ncnn12` showed a growth of 105%.
Compound `COc1ccc(-c2cc(-c3cccnc3)nc3sc(C(=O)Nc4ccccc4)c(N)c23)cc1OC` has a growth of 60.2%.
In the case of `Clc1ncccc1Nc1ccc2nnc(-c3ccncc3)n2n1`, the growth is reported as 89.5%.
`Cc1nc(S(=O)(=O)c2ccccc2)c(S(=O)(=O)Cc2ccc([N+](=O)[O-])cc2)o1` gave a growth of 89.9%.
`NS(=O)(=O)c1ccc(-n2ncc3c(NC4CCCCC4)ncnc32)cc1` showed a growth of 70.7%.
`O=C(/C=C/c1ccc(Cl)cc1)c1ccc(-n2cc(CN3CCN(c4cc5c(cc4F)c(=O)c(C(=O)O)cn5C4CC4)CC3)nn2)cc1` showed a growth of 99%.
In the case of `COc1ccc2c(c1)O/C(=C\c1ncc([N+](=O)[O-])n1C)C2=O`, the growth is reported as -3.86% (active).
With `c1ccc(-c2ccc3ccccc3[o+]2)cc1` the growth was 89.7%.
With `c1ccc(-c2n(Cc3ccc4ccccc4n3)cc[n+]2Cc2ccc3ccccc3n2)cc1` the growth was -33.1% (active).
With `O=C1C=CC(=O)N1c1ccccc1N1C(=O)C=CC1=O` the growth was 31.7%.
In the case of `OC(c1cc(-c2ccc(Cl)cc2)nc2c(Cl)cccc12)C1CCCCN1` (stereo not given), the growth is reported as -67% (active).
With `COc1ccc(Nc2ncc(Br)c(NCCCNC(=O)C3CCCC3)n2)cc1` the growth was 17%.
With `CCOC(=O)C1=C(C)NC(SCc2nnc(-c3ccc(Cl)cc3)o2)=NC1c1ccc(Br)cc1` (stereo not given) the growth was 22.5%.
